Drawing on PubChem BioAssay, this text covers z-score and composite z-score for twelve compounds.

The nature of experiment [1]: resazurin metabolic signal in HepG2 cells – cell-based, resazurin fluorescence, 24 h, PK04 Diversity Set, profiling panel (AID 1172). Also: test concentration not given here. Particulars: HepG2 viability, higher = more signal. (Resazurin is reduced to fluorescent resorufin, in cell work by metabolically active cells.)
Experiment [2] is described as follows: budding yeast growth changes without added modifier – OD600, strain BY4716, 24 h, basal condition, primary screen (AID 1173). Conditions: S. cerevisiae BY4716 growth, OD600, 24 h; higher = more signal, called active from +8 up or from −8 down.
A short description of experiment [3]: viability profiling in MM1S myeloma cells – cell-based, resazurin fluorescence, basal, 24 h, PK04 Diversity Set, profiling panel (AID 1174).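 Also: MM1S multiple myeloma cell line; test concentration not given here.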 Particulars: higher = more signal, called active from +8 up or from −8 down.
For experiment [4], the target named is Dihydroorotate dehydrogenase (quinone), mitochondrial (Plasmodium falciparum (isolate 3D7)) (UniProt Q08210). Description: inhibition of P. falciparum DHODH – biochemical, C-terminal His tag, absorbance 600 nm, primary screen (AID 1175).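 Also: recombinant parasite enzyme with a five histidine tag at its C terminus; test concentration not given here.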 Particulars: PfDHODH enzyme, DCIP absorbance 600 nm; higher = more signal, called active from +8 up or from −8 down.
Experiment [5] in a line: inhibition of PAO1 biofilm formation – strain PAO1, LB-PBS medium, absorbance 600 nm, primary screen (AID 1176). Also: test concentration not given here. Conditions: P. aeruginosa PAO1 growth/biofilm, A600, 12 h; higher = more signal.
A short description of experiment [6]: growth modulation of vineyard yeast isolate – strain RM11-1a, OD600, basal, 24 h, primary screen (AID 1177).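 Also: cultures grown under basal conditions with no added stressor; test concentration not given here.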 Particulars: S. cerevisiae RM11-1a growth, OD600, 24 h; higher = more signal, called active from +8 up or from −8 down.
Experiment [7] is described as follows: growth of efflux-deficient E. coli DRC39 – strain DRC39, OD650, 24 h, E. coli filamentation inducers, primary screen (AID 1178).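 Also: growth measured as culture turbidity by optical density at 650 nm; test concentration not given here.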 Conditions: E. coli DRC39 acrAB, higher = more signal, called active from +8 up or from −8 down.
The nature of experiment [8]: growth of efflux-deficient E. coli DRC39 – strain DRC39, OD650, 48 h, E. coli filamentation inducers, primary screen (AID 1179).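 Also: screen aims at cell division blockers that make cells filament.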 Conditions: E. coli DRC39 delta-acrAB growth, higher = more signal, called active from +8 up or from −8 down.
Experiment [9] can be described thus: viability profiling in RPMI8226 myeloma cells – cell-based, resazurin fluorescence, basal, 24 h, PK04 Diversity Set, profiling panel (AID 1180).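 Also: RPMI8826 multiple myeloma cell line at 5000 cells per well; test concentration not given here.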 Particulars: higher = more signal.
Experiment [10] has as its target E3 ubiquitin-protein ligase XIAP (Homo sapiens) (UniProt P98170). Description: small molecules binding XIAP protein – biophysical, small-molecule microarray, fluorescence 635 nm, primary screen (AID 1181).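 Also: score merges 667 nm emission and signal to noise over triplicate slides.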 Particulars: higher = more signal.

Active and inactive are the calls of the source. Unless noted, no rule for the calls is given here.

Sequence of Dihydroorotate dehydrogenase (quinone), mitochondrial (Plasmodium falciparum (isolate 3D7)) (Q08210 whole entry, looked up): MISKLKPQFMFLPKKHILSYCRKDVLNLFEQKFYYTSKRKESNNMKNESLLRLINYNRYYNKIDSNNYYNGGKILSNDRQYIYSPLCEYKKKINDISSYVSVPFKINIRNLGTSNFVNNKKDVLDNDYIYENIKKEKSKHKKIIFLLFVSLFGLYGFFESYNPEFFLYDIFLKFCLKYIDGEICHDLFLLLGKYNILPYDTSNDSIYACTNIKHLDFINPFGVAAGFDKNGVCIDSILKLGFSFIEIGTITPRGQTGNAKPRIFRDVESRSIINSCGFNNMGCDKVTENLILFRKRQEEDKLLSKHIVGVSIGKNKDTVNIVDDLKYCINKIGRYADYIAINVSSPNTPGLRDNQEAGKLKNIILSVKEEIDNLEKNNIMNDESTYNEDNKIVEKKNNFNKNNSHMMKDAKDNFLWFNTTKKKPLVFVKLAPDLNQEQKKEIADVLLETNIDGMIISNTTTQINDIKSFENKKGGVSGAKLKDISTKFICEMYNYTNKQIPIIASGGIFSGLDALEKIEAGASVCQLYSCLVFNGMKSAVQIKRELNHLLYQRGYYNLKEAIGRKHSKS
Sequence of E3 ubiquitin-protein ligase XIAP (Homo sapiens) (P98170 whole entry, looked up): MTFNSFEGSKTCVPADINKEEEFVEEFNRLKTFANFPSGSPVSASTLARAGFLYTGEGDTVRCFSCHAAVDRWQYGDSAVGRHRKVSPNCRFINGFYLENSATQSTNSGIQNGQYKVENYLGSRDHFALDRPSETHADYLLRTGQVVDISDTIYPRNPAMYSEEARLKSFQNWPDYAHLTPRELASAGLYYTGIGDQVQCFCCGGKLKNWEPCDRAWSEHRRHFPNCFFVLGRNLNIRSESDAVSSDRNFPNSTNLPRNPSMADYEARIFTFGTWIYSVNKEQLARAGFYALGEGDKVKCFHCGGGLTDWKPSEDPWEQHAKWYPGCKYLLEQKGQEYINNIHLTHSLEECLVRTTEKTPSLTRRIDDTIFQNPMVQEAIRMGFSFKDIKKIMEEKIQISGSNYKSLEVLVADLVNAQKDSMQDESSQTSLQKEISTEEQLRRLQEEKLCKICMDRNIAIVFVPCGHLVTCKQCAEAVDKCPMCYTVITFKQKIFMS

As to `COc1ccc([Si](C)(C)[C@H]2[C@H](CCO)O[C@@]3(C(=O)N(C)c4c(Br)cc(C)cc43)[C@@H]2C)cc1`, the z-score in [1] is -6.47; in experiment [2], 0.0436 (inactive); in experiment [3] it was -9.16 (active); in experiment [5] it was 0.814 (inactive); in [6], 3.93 (inactive); in experiment [7] it was -0.185 (inactive). Moreover, the z-score in [8] was -1.4 (inactive); in experiment [9], -6.31. Further, the composite z-score in experiment [4] is 1.13 (inactive); in experiment [10], 0.184.

`CC(C)C[C@@H]1NC(=O)[C@@H]2C[C@H](C(=O)NCCCCCN)[C@H](c3cccc(OCCO)c3)N2C1=O`: the z-score is -0.573 in [1]; -1.22 (inactive) in experiment [2]; 0.522 (inactive) in [3]; 0.792 (inactive) in [5]; -2.75 (inactive) in experiment [6]; 1.06 (inactive) in [7]. In addition, the z-score in experiment [8] was 1.75 (inactive); in [9], 0.465. The composite z-score in experiment [4] is -1.78 (inactive); in experiment [10], 0.0337.

In the case of `COc1ccc([Si](C)(C)[C@@H]2[C@@H](CCO)O[C@]3(C(=O)N(Cc4ccc(N5C(=O)COc6ccccc65)cc4)c4ccccc43)[C@H]2C)cc1`, the z-score in experiment [1] was -1.59; in experiment [2], 1.54 (inactive); in experiment [3], -2.01 (inactive); in experiment [5] it was 2.5 (inactive); in experiment [6] it was 4.73 (inactive); in experiment [7] it was -0.238 (inactive). The z-score in [8] is -0.639 (inactive); in [9], -3.64. For the same compound, the composite z-score in experiment [4] is -0.0524 (inactive); in experiment [10] it was -0.0559.

In the case of `COc1ccc(C(=O)O[C@H]2CC[C@]3(C)C4=C(CCC3C2(C)C)[C@]2(C)CC[C@H]([C@H](C)CCCC(C)C)[C@@]2(C)CC4)cc1` (stereo not given in full), the z-score in experiment [1] is 1.09; in experiment [2], 1.77 (inactive); in experiment [3], 0.873 (inactive); in experiment [5], 0.814 (inactive); in experiment [6], -1.09 (inactive); in experiment [7] it was 1.25 (inactive). Also, the z-score is 1.11 (inactive) in experiment [8] and 1.37 in experiment [9]. For the same compound, the composite z-score was -1.74 (inactive) in [4] and -0.142 in experiment [10].

As to `CCOC(=O)C1=CCC(c2ccc(C)cc2)N(S(=O)(=O)c2ccc(C)cc2)C1` (stereo not given), the z-score in [1] is 0.28; in [2], 1.94 (inactive); in [3], -0.714 (inactive); in experiment [5], 0.173 (inactive); in experiment [6], 1.03 (inactive); in experiment [7], -0.764 (inactive). Moreover, the z-score in experiment [8] is -0.56 (inactive); in [9] it was -1.63. Moreover, the values for the composite z-score in experiment [4] and in experiment [10] were -0.526 (inactive) and 0.128, respectively.

Consider `O=C1C[C@]2(c3ccc([N+](=O)[O-])cc3)C(=O)N(CCN3CCOCC3)c3cc(CO)ccc3[C@H]2N1C1CCCCC1`, for which the z-score is -0.592 in experiment [1]; -0.0979 (inactive) in [2]; -0.399 (inactive) in experiment [3]; 0.0993 (inactive) in [5]; -0.974 (inactive) in experiment [6]; 1.06 (inactive) in experiment [7]. Further, the z-score in experiment [8] was 1.66 (inactive); in experiment [9], 0.186. For the same compound, the values for the composite z-score in experiment [4] and in experiment [10] were -7.11 (inactive) and -0.16, respectively.

Take `COCCOC(=O)N1C(=O)[C@@]2(c3cc(C#CCCO)ccc31)[C@H](C(=O)N1CCc3cc(OC)c(OC)cc3C1)[C@H]1C(=O)O[C@H](c3ccccc3)[C@H](c3ccccc3)N1[C@@H]2c1ccc(O)cc1`: the z-score was 0.0444 in experiment [1]; -0.253 (inactive) in experiment [2]; -0.419 (inactive) in experiment [3]; 0.875 (inactive) in experiment [5]; 2.12 (inactive) in experiment [6]; 0.316 (inactive) in experiment [7]. In addition, the z-score is 0.884 (inactive) in experiment [8] and -0.368 in [9]. The composite z-score in [4] was -0.268 (inactive); in [10], -0.0812.

On to `O=C1C2C=CC(C(O)c3c(F)cccc3Cl)N(Nc3ccccc3)C2C(=O)N1c1ccccc1` (stereo not given), for which the z-score in experiment [1] is 0.947; in experiment [2], -1.48 (inactive); in [3], -0.478 (inactive); in experiment [5] it was -0.131 (inactive); in [6], -0.679 (inactive); in [7] it was 0.302 (inactive). In addition, the z-score in experiment [8] is 1.28 (inactive); in [9], 0.284. The composite z-score in experiment [4] was 0.693 (inactive); in [10], 0.0975.

On to `C[N+](C)(C)CCCC[C@@H]1NC(=O)[C@@H]2C[C@H](C(=O)NCCCCCN)[C@H](c3cccc(OCCO)c3)N2C1=O`, for which the z-score in [1] is -0.85; in [2], -0.749 (inactive); in experiment [3], -1.23 (inactive); in experiment [5] it was 0.131 (inactive); in [6] it was 0.527 (inactive); in experiment [7] it was 0.0148 (inactive). The z-score in experiment [8] was 0.597 (inactive); in experiment [9] it was 0.0758. In addition, the composite z-score is -0.76 (inactive) in [4] and 0.191 in [10].

Turning to `CCCC[C@@H]1C[C@H]1[C@@H](NC(=O)c1ccco1)c1ccc(C(=O)OC)cc1`, the z-score in [1] is -0.351; in experiment [2], 0.788 (inactive); in [3], -0.184 (inactive); in experiment [5], 0.812 (inactive); in experiment [6], -0.716 (inactive); in [7], -1.03 (inactive). Also, the figures for the z-score in [8] and in experiment [9] were -0.489 (inactive) and -0.826, respectively. The composite z-score was -0.271 (inactive) in [4] and 0.104 in [10].

Regarding `CCCCC(O)C1C=CC2C(=O)N(c3ccccc3)C(=O)C2N1Nc1ccccc1F` (stereo not given), the z-score is -0.8 in experiment [1]; -0.42 (inactive) in experiment [2]; -0.459 (inactive) in experiment [3]; 1.14 (inactive) in experiment [5]; -0.182 (inactive) in experiment [6]; -0.221 (inactive) in experiment [7]. Further, the z-score in experiment [8] is 0.128 (inactive); in experiment [9], -0.786. Further, the composite z-score is -0.365 (inactive) in experiment [4] and 0.691 in experiment [10].

For the compound `CC(C)OC(=O)C=C1C[C@@H](c2ccccc2C(F)(F)F)O[C@@H](c2ccccc2C(F)(F)F)O1`, the z-score in [1] was -0.111; in experiment [2] it was 0.0349 (inactive); in [3], 0.493 (inactive); in [5] it was -0.212 (inactive); in experiment [6], 0.123 (inactive); in [7], -1.23 (inactive). The z-score is 0.217 (inactive) in [8] and -0.818 in experiment [9]. Moreover, the composite z-score was -1.12 (inactive) in [4] and 0.193 in experiment [10].
